Structures are written as SMILES. For some of these results: Entries with a potency or affinity are not part of this list. Records with an inconclusive call do not appear. The list shows a part of the results. Calls of active or inactive are those of the source.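 Rule for the calls, unless noted: active = signal-lowering compounds whose fitted half-maximal concentration is at or below twice the top tested dose in every run; inconclusive = runs disagree, flat 30 to 70% inhibition, or poor curve fit; inactive = the rest.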

The nature of one assay: small-molecule DNA binding by polarization – biochemical, fluorescence polarization, cherry-pick, counter-screen for EWS/Fli inhibitor project, dose response (AID 720586;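 active = fitted curve reaches a 35% signal fall AC35 below twice the sample's top valid tested dose, actives reach about 48 µM in these data; inactive = the rest, including activity in the rising direction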;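 note: lower polarization ratio signals compound binding to DNA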;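 for activity change, negative = DNA binding: 0% = neutral control median and -100% = 10 µM mitoxantrone control median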). To be noted: salmon sperm DNA acridine orange fluorescence polarization; series mostly up to 68 µM; activity change, negative = DNA binding: at the top concentration. Background: In fluorescence polarisation assays a small probe gives low polarisation when free and higher when bound to something large.
With `CCC(C)Cn1c(O)cc2nn(-c3nc4ccccc4s3)c(=O)c-2c1C` (configuration not stated), the AC35 was 48.3 µM (active).

On to `C[C@H](CO)N1C[C@H](C)[C@H](CN(C)Cc2ccc(C(F)(F)F)cc2)Oc2ccc(NC(=O)CCCCCC(=O)Nc3ccccc3N)cc2CC1=O`, for which the “activity change, negative = DNA binding” value is -11.4% (inactive).

For the compound `COc1ccc(Nc2ncnc3ccc(Br)cc23)c(OC)c1`, the “activity change, negative = DNA binding” value was 0.036% (inactive).

For `CCOc1cc2[nH]c(=S)n(Cc3ccc(C(=O)N4CCN(C)CC4)cc3)c(=O)c2cc1OCC`, the “activity change, negative = DNA binding” value is -9.45% (inactive).

`COc1ccc(-c2nc3c(s2)CCc2onc(-c4ccc(OC)cc4)c2-3)cc1`: the “activity change, negative = DNA binding” value was -8.71% (inactive).

Turning to `C[C@H](CO)N1C[C@H](C)[C@H](CN(C)CC2CCCCC2)Oc2ccc(NC(=O)CCCCCC(=O)Nc3ccccc3N)cc2CC1=O`, the “activity change, negative = DNA binding” value was -3.41% [at 56 µM] (inactive).

With `C[C@H]1CN([C@@H](C)CO)C(=O)Cc2cc(NC(=O)C3CC3)ccc2O[C@H]1CN(C)S(=O)(=O)c1ccc(Cl)cc1`, the “activity change, negative = DNA binding” value is -10.7% (inactive).

In the case of `COC(=O)C[C@@H]1CC[C@@H]2[C@H](COc3ccc(NC(=O)c4cccc(F)c4)cc3C(=O)N2C)O1`, the “activity change, negative = DNA binding” value was -10.5% (inactive).

For `COc1ccc(OC)c(Cc2cnc3nc(N)nc(N)c3c2C)c1`, the “activity change, negative = DNA binding” value was -2.4% (inactive).

As to `OCCN1CCN(C(=S)c2ccc(-c3ccccc3)cc2)CC1`, the “activity change, negative = DNA binding” value was 8.55% (inactive).

For the compound `N#C[C@@H]1[C@H](c2ccc(C#Cc3cccc(F)c3)cc2)[C@@H](CO)N1C(=O)C1CCCC1`, the “activity change, negative = DNA binding” value is 9.84% (inactive).

Turning to `CCn1c(/C=N/NC(=O)c2ccc(OC)cc2)nc2ccccc21`, the “activity change, negative = DNA binding” value was -15.6% (inactive).

As to `CC(=O)Nc1ccc(S(=O)(=O)Nc2ccc(N3CCCCC3)cc2)cc1`, the “activity change, negative = DNA binding” value was -2.53% (inactive).

As for `CN(CCO)c1ccc(/C=N/Nc2nncc3ccccc23)cc1`, the “activity change, negative = DNA binding” value was -11.9% (inactive).

Another assay in a line: CMV-driven luciferase expression suppression in HEK293 – cell-based, luminescence, dry powder, counter-screen for Pax8 inhibitor project, dose response (AID 743020).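 Note: HEK293 cells stably expressing the CMV luciferase reporter.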 As to conditions: HEK293 CMV-luciferase reporter, SteadyGlo luminescence, 24 h; series mostly up to 35 µM; activity change, negative = inhibition: at the top concentration. (In general: The purpose of a counterscreen is to sort out artefacts and off-target activity.)
Consider `CCc1cc(-c2n[nH]c(C)c2-c2nc3ccccc3n2C)c(O)cc1O`, for which the “activity change, negative = inhibition” value was 6.76% (inactive).

`O=C(CCl)N(Cc1ccccc1)c1ccccc1`: the “activity change, negative = inhibition” value is -1.57% (inactive).

On to `CCOc1ccc(NC(=O)Nc2cc(OCC(F)(F)F)cc(OCC(F)(F)F)c2)cc1`, for which the “activity change, negative = inhibition” value was 19.3% (inactive).

`COCCn1c(C)cc(C2=NNC(=NC3CC3)SC2)c1C`: the “activity change, negative = inhibition” value was -20% (inactive).

In the case of `O=C(NCc1cc(C(F)(F)F)ccc1Cl)c1cccc2c1C(=O)c1ccc(N3CCC(N4CCCCC4)CC3)cc1S2(=O)=O`, the “activity change, negative = inhibition” value is -3.91% (inactive).

As to `O=C(NC12CC3CC(CC(C3)C1)C2)c1ccc([N+](=O)[O-])o1`, the “activity change, negative = inhibition” value is 8.93% (inactive).

Regarding `S=c1sc2c(Cl)ncnc2n1-c1ccccc1`, the “activity change, negative = inhibition” value is 8.06% (inactive).

In the case of `Cc1cccc(N(Cc2cc(=O)[nH]c3ccccc23)C(=O)CCl)c1`, the “activity change, negative = inhibition” value was -1.21% (inactive).

As for `N#Cc1ccc(-c2ccc(C3[C@@H]4CN(C(=O)C5CC5)C[C@H]3N4)cc2)cc1` (some centres not stated), the “activity change, negative = inhibition” value is 2.04% (inactive).

Turning to `O=C(Nc1ccc(N2CCN(C(=O)c3ccccc3)CC2)cc1)c1ccc([N+](=O)[O-])o1`, the “activity change, negative = inhibition” value is -17.8% (inactive).

`O=C(c1cc([N+](=O)[O-])ccc1N1CCOCC1)N1CCN(c2ccccc2)CC1`: the “activity change, negative = inhibition” value is -25.1% (inactive).

Take `Cc1ccc(Cl)cc1N1CCN(C(=O)c2noc(C)c2[N+](=O)[O-])CC1`: the “activity change, negative = inhibition” value is 8.21% (inactive).

In the case of `CCOC(=O)c1c(C)[nH]c2c1-c1ccccc1C(=O)C2=O`, the “activity change, negative = inhibition” value was 6.64% (inactive).

Turning to `COc1ccccc1C(=O)Nc1nc2ccccc2[nH]1`, the “activity change, negative = inhibition” value was 53.6% (inactive).

For `COc1ccc(NC(=O)c2c(Nc3ccccc3)sc(C(=O)c3ccc(F)cc3)c2N)cc1`, the “activity change, negative = inhibition” value was -15.4% (inactive).

With `CC(=O)[C@@]1(O)Cc2c(O)c3c(c(O)c2[C@H](O[C@H]2C[C@H](N)[C@H](O)[C@H](C)O2)C1)C(=O)c1ccccc1C3=O`, the “activity change, negative = inhibition” value was -3.85% (inactive).

On to `Cc1nc(Nc2nc(CSc3nc4ccccc4[nH]3)cc(=O)[nH]2)nc2ccccc12`, for which the “activity change, negative = inhibition” value is -17.3% (inactive).

Turning to `Nc1nc(=S)c2[nH]cnc2[nH]1`, the “activity change, negative = inhibition” value is -14.4% (inactive).

Turning to `CCOc1ccc(C(=O)C(CCC(CN(C)C)C(=O)c2ccc(OCC)cc2)CN(C)C)cc1` (configuration not stated), the “activity change, negative = inhibition” value is -36.4% (inactive).

Regarding `C(=Cc1cnc2ccccc2n1)c1ccc2c(c1)OCO2`, the “activity change, negative = inhibition” value was -41.1% (inactive).

For `Cc1ccc(-c2csc3ncnc(Sc4nnc(CN5CCCCCC5=O)o4)c23)cc1`, the “activity change, negative = inhibition” value is 6.16% (inactive).

Regarding `O=C(NC1CCCCC1)C(c1cccnc1)N(C(=O)CCl)c1ccc(F)cc1` (configuration not stated), the “activity change, negative = inhibition” value is 10.5% (inactive).

As to `Cc1cnc(NC(=O)c2ccc3c(c2)OCCO3)s1`, the “activity change, negative = inhibition” value was 10% (inactive).

Regarding `COc1ccc(-c2nc3c(c(SCC(=O)Nc4cccc(O)c4)n2)Cc2c(CO)cnc(C)c2O3)cc1`, the “activity change, negative = inhibition” value is 20.3% (inactive).

As for `Cn1ncc2c(O/N=C(\N)c3ccc(C(F)(F)F)cc3)ncnc21`, the “activity change, negative = inhibition” value was 7.5% (inactive).

For the compound `COC(=O)[C@]12CCCCC=C1N(Cc1ccc(Cl)cc1Cl)C(=O)[C@H](CC(=O)N1CCN(C(=O)c3ccco3)CC1)C2`, the “activity change, negative = inhibition” value is 4.73% (inactive).

A short description of a further assay: general cell-killing toxicity readout – plate reader, dry powder samples, cytotoxicity control for PAX8 inhibitor project, dose response (AID 743021; call rule not given here). As to conditions: cell line, non-specific cytotoxicity counter-screen; series mostly up to 35 µM; activity change, negative = cytotoxicity: at the top concentration.
For `CCc1cc(-c2n[nH]c(C)c2-c2nc3ccccc3n2C)c(O)cc1O`, the “activity change, negative = cytotoxicity” value is -7.05% (inactive).

Consider `CCOc1ccc(NC(=O)Nc2cc(OCC(F)(F)F)cc(OCC(F)(F)F)c2)cc1`, for which the “activity change, negative = cytotoxicity” value is -6.15% (inactive).

For `O=C(NC12CC3CC(CC(C3)C1)C2)c1ccc([N+](=O)[O-])o1`, the “activity change, negative = cytotoxicity” value was 10.3% (inactive).

`N#Cc1ccc(-c2ccc(C3[C@@H]4CN(C(=O)C5CC5)C[C@H]3N4)cc2)cc1` (some centres not stated): the “activity change, negative = cytotoxicity” value was -1.82% (inactive).

In the case of `O=C(Nc1ccc(N2CCN(C(=O)c3ccccc3)CC2)cc1)c1ccc([N+](=O)[O-])o1`, the “activity change, negative = cytotoxicity” value is 12.9% (inactive).

On to `O=C(c1cc([N+](=O)[O-])ccc1N1CCOCC1)N1CCN(c2ccccc2)CC1`, for which the “activity change, negative = cytotoxicity” value was 16% (inactive).

On to `COc1ccc(NC(=O)c2c(Nc3ccccc3)sc(C(=O)c3ccc(F)cc3)c2N)cc1`, for which the “activity change, negative = cytotoxicity” value is -14% (inactive).

On to `CC(=O)[C@@]1(O)Cc2c(O)c3c(c(O)c2[C@H](O[C@H]2C[C@H](N)[C@H](O)[C@H](C)O2)C1)C(=O)c1ccccc1C3=O`, for which the “activity change, negative = cytotoxicity” value was 15.8% (inactive).

As for `Cc1nc(Nc2nc(CSc3nc4ccccc4[nH]3)cc(=O)[nH]2)nc2ccccc12`, the “activity change, negative = cytotoxicity” value was 5.97% (inactive).

Take `Cc1ccc(-c2csc3ncnc(Sc4nnc(CN5CCCCCC5=O)o4)c23)cc1`: the “activity change, negative = cytotoxicity” value is -2.75% [at 16 µM] (inactive).

With `COc1ccc(-c2nc3c(c(SCC(=O)Nc4cccc(O)c4)n2)Cc2c(CO)cnc(C)c2O3)cc1`, the “activity change, negative = cytotoxicity” value is -8.49% (inactive).

As to `COC(=O)[C@]12CCCCC=C1N(Cc1ccc(Cl)cc1Cl)C(=O)[C@H](CC(=O)N1CCN(C(=O)c3ccco3)CC1)C2`, the “activity change, negative = cytotoxicity” value was -17.3% (inactive).

The record behind these values is PubChem BioAssay.
